We go through 71 compounds from PubChem BioAssay AID1981 (Southern Research Specialized Biocontainment Screening …, 2009).

SMILES strings stand for the structures. The campaign covered roughly 2,200 compounds. About 480 (22%) were called active. The rule behind the calls is not given here. A selection follows. Measured potencies and affinities stand elsewhere.

This assay can be described thus: S. Typhimurium GFP fluorescence dose response in modified counterscreen for PhoP regulon inhibitor project (AID 1981). As to conditions: 4 h; series mostly up to 150 µM. In general terms: A counterscreen serves to expose hits that act by an unwanted route or on another target.
In the case of `O=C(O)Cc1sc(Nc2ccc(Cl)cc2)nc1-c1cccs1`, the compound was called inactive.

With `S=C(c1ccc2c(c1)OCO2)N1CCCC1`, the result was inactive.

With `Cc1ccc(-c2n[nH]c(=S)n2/N=C/c2cc3c(cc2[N+](=O)[O-])OCO3)cc1`, the compound was called inactive.

Take `O=c1[nH]c(SCc2nc3ccccc3c(=O)n2-c2ccccc2C(F)(F)F)nc2ccccc12`: the compound was classed as inactive.

Turning to `CCC(OC(=O)C(NC(=O)c1ccccc1)c1ccccc1)C(=O)Nc1cc(C)on1` (stereo unspecified), the compound was classed as inactive.

On to `S=c1[nH]nc(Cc2cccc3ccccc23)o1`, for which the compound was classed as inactive.

`Cc1ccc(S(=O)(=O)N2C(=O)CCC2C(=O)N2CCN(C)CC2)cc1` (stereo unspecified): the result was inactive.

`CN(C)c1nc(N)nc(Cn2ccnc2)n1`: the call was inactive.

As to `CC(NCc1ccc(Cl)c(Cl)c1)C(O)c1ccccc1` (stereo unspecified), the call was inactive.

In the case of `CCCc1cc(C(=O)Cc2ccc(C(=O)OCC)o2)c(O)cc1O`, the outcome was inactive.

Consider `COc1ccc(C(=O)Nn2c(SCC(=O)N3CCC(C)CC3)nc3ccccc3c2=O)cc1`, for which the outcome was inactive.

Take `O=C(COc1ncnc2sccc12)N1CCN(S(=O)(=O)c2ccc(Cl)cc2)CC1`: the outcome was inactive.

On to `O=S(=O)(c1ccc2c(c1)OCCO2)N1CCN(c2cccc(Cl)c2)CC1`, for which the compound was classed as inactive.

As for `COc1ccc(N(C(=O)CCl)C(C(=O)NCCc2ccccc2)c2cccs2)cc1` (stereo unspecified), the result was inactive.

For the compound `S=C(Nc1ccc2snnc2c1)N1CCN(c2ccccn2)CC1`, the call was inactive.

As for `CCn1c2ccccc2c2nnc(SCC(=O)Nc3ccc4c(c3)OCO4)nc21`, the outcome was inactive.

In the case of `CCCn1c(SCC(=O)c2c(C)[nH]c(C)c2C(=O)OCC)nc2ccccc21`, the result was inactive.

On to `Clc1ccc(CNc2ccc(CNc3ncn[nH]3)cc2)cc1`, for which the outcome was inactive.

As to `COc1cc(CNc2ccc(CNc3ncn[nH]3)cc2)ccc1OCc1ccccc1`, the compound was called inactive.

Consider `CC(C)(C)c1n[nH]c(=S)n(/N=C/c2cccs2)c1=O`, for which the compound was called inactive.

For the compound `Cc1cccc(Nc2nnc(SCC(=O)NC3CCCc4ccccc43)s2)c1` (stereo unspecified), the compound was called inactive.

For `CCCCOc1ccc(S(=O)(=O)NNC(=O)C2Cc3c(ccc4ccccc34)O2)cc1` (stereo unspecified), the outcome was inactive.

For `Clc1ccc(SCCCCn2ccnc2)cc1`, the outcome was inactive.

As to `Cc1c(NS(=O)(=O)c2ccccc2)c(=O)n(-c2ccccc2)n1C`, the outcome was inactive.

On to `CN1CCN(Cc2nc3ccccc3c(=O)[nH]2)CC1`, for which the result was inactive.

For the compound `CC(O)CNc1cc(N)c([N+](=O)[O-])cc1[N+](=O)[O-]` (stereo unspecified), the compound was classed as inactive.

`O=P1(NC2CCCC2)COc2ccccc2OC1`: the compound was called inactive.

On to `c1ccc(Nc2nc3ccccc3[nH]2)nc1`, for which the compound was called inactive.

`c1ccc(Nc2ccnc(Nc3ccccc3)n2)cc1`: the compound was called inactive.

On to `O=C1CN(C(=O)COC(=O)CCC(=O)c2ccc3c(c2)OCCO3)c2ccccc2N1`, for which the compound was classed as inactive.

As to `CSC(=NS(=O)(=O)c1ccccc1)SC`, the compound was classed as inactive.

Regarding `O=C(c1ccccc1)C(CN1CCCC1)c1ccccc1` (stereo unspecified), the compound was called inactive.

Regarding `NC1=NC(=Nc2ccc(Cl)cc2)c2ccccc21`, the outcome was inactive.

In the case of `C(=Nc1ccc(Nc2ccccc2)cc1)c1ccc2ccccc2c1`, the result was inactive.

In the case of `CCOC(=O)N1CCN(c2nc(C)c3c(n2)CCCC3=O)CC1`, the result was inactive.

Take `Cc1cc(=O)oc2cc(OCC(O)CN3CCc4ccccc4C3)ccc12` (stereo unspecified): the compound was called inactive.

In the case of `CN1CCCC(OC(=O)c2ccc3c(c2)OCCO3)C1` (stereo unspecified), the call was inactive.

As to `COc1nc(N(c2ccccc2)c2ccccc2)nc(-n2ccnc2)n1`, the result was inactive.

On to `COc1ccc(-c2cc(C(=O)Nc3ccc(S(=O)(=O)Nc4ncccn4)cc3)c3ccccc3n2)cc1`, for which the call was inactive.

Consider `O=C(c1ccco1)N1CCN(c2ncnc3c2[nH]c2ccccc23)CC1`, for which the result was inactive.

For `COC(=O)c1ccc(Sc2ccccc2NS(=O)(=O)c2ccc(C)cc2)nc1`, the compound was called inactive.

With `CN(CC(=O)NCc1cccc(F)c1)C(=O)c1ccco1`, the result was inactive.

With `COCCCNc1ccnc2c(Cl)cccc12`, the result was inactive.

On to `C=CCOc1ccc(/C=N/NC(=O)CN(c2cc(Cl)ccc2OC)S(=O)(=O)c2ccc(C)c([N+](=O)[O-])c2)cc1`, for which the outcome was inactive.

For `CN(CC(=O)Nc1ccc(C#N)cc1)Cc1ccc(Cl)cc1`, the call was inactive.

In the case of `O=C(CSc1ccc(Cl)cc1)Nc1ccccc1N1CCN(C(=O)c2ccc(Cl)cc2)CC1`, the compound was classed as inactive.

As to `Cc1nc(C(=O)Nc2ccc(Cl)cc2)nn1-c1ccc([N+](=O)[O-])cc1`, the compound was called inactive.

Consider `OC1(c2ccc3ccccc3c2)CCN(Cc2ccccc2)C1` (stereo unspecified), for which the call was inactive.

On to `NNC(=O)c1cc2ccccc2cc1O`, for which the result was inactive.

For the compound `NC(=NCCc1c[nH]c2ccccc12)NC(=O)c1ccc(F)cc1`, the call was inactive.

Take `C=CCSc1ncnc2sc(C)c(C)c12`: the result was inactive.

With `Cc1cc2cc(CCNC(=O)c3cccs3)c(=O)[nH]c2cc1C`, the compound was called inactive.

In the case of `CCOC(=O)c1cnc2ccc(OC)cc2c1Nc1ccc2c(c1)OCCO2`, the call was inactive.

On to `COc1cccc(Cn2cnc3c(NS(=O)(=O)c4cccc(Cl)c4Cl)c(C)c(C)cc32)c1`, for which the compound was classed as inactive.

As for `Cc1cc(Oc2ccc(-c3nnc(-c4ccccc4)o3)cc2[N+](=O)[O-])ccc1Cl`, the compound was classed as inactive.

Turning to `O=c1[nH]c(CSc2nnc(NCCCN3CCOCC3)s2)nc2cc(Cl)ccc12`, the compound was classed as inactive.

`O=C(Nc1ccc(O)cc1)c1cc2n(n1)C(C(F)(F)F)CC(c1ccco1)N2` (stereo unspecified): the compound was classed as inactive.

`CCOc1cc(C2Nc3cccc4cccc(c34)N2)ccc1O`: the call was inactive.

As to `OC(COc1ccc2c(c1)CCC2)Cn1cnc2ccccc21` (stereo unspecified), the compound was called inactive.

With `O=C1CC(SCc2nc3ccccc3[nH]2)C(=O)N1c1ccc(Cl)cc1` (stereo unspecified), the call was inactive.

Regarding `Cc1c(Cl)cccc1NC(=O)CSc1ncnc2c1cnn2CCc1ccccc1`, the compound was called inactive.

For the compound `Cc1ccc(S(=O)(=O)N2CCC(C(N)=O)CC2)c(C)c1C`, the result was inactive.

As for `O=C1C2=C(NC(=S)NC2c2ccc(Cl)cc2)NC(c2ccc(Cl)cc2)N1c1ccc(Cl)cc1` (stereo unspecified), the result was inactive.

For `Cc1nc(-c2ccccc2)cc(=O)[nH]1`, the compound was called inactive.

Turning to `CC(=O)C1=C(C)Nc2ncnn2C1c1ccccc1OCc1ccccc1` (stereo unspecified), the call was inactive.

Regarding `O=C(Nc1ccc2c(c1)OCO2)c1cnn2cccnc12`, the compound was called inactive.

As to `OCCN(Cc1ccccc1)Cc1ccc(Cl)cc1`, the compound was classed as inactive.

For `CC(O)CNCCNCc1c(OCc2ccccc2)ccc2ccccc12` (stereo unspecified), the call was inactive.

For `N#CC1=C(N)Oc2c(O)cc3ccccc3c2C1c1ccsc1` (stereo unspecified), the compound was classed as inactive.

For `COc1ccc(Nc2ccc3c(c2)=NC2(CCCCC2)[N+]=3[O-])cc1`, the compound was called inactive.

Consider `COc1ccc(Nc2sc(C(=O)Nc3cccc(Cl)c3)c(N)c2C(=O)Nc2ccccc2OC)cc1`, for which the compound was classed as inactive.
